Source: the supplement of paper PMC11732987, “Enantioselective OTUD7B fragment discovery through chemoproteomics screening and high-throughput optimisation” (Communications Chemistry, 2025)

Experiments:
Assay in all cases: log2 ratio of Biotin-Ahx-Ub-VS probe labelling (fragment/DMSO); higher = less target engagement (more negative = stronger competition), active = hit call of the paper (q ≤ 0.05, log2 ratio ≤ -1)
Settings in all cases: compound concentration: 200 uM; treatment time: 3 h
USP34 = USP34 (UniProt Q70CQ2)
Method in brief: (§1)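 Using Biotin-Ahx-Ub-VS at 0.5 µM final for 1 h, DUBs were labelled in HEK293T lysate (495 µg per sample) that had first been treated in triplicate with fragment at 200 µM or vehicle for 3 h. NeutrAvidin enrichment, LysC and trypsin digestion and diaPASEF LC-MS/MS followed. Spectronaut label-free quantities were global-median-normalised. Values are average log2 fragment/vehicle ratios by unpaired t-test, using proteins with ≥2 unique peptides.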

USP36 = target: T1, USP36 (UniProt Q9P275)
T1 sequence (whole entry): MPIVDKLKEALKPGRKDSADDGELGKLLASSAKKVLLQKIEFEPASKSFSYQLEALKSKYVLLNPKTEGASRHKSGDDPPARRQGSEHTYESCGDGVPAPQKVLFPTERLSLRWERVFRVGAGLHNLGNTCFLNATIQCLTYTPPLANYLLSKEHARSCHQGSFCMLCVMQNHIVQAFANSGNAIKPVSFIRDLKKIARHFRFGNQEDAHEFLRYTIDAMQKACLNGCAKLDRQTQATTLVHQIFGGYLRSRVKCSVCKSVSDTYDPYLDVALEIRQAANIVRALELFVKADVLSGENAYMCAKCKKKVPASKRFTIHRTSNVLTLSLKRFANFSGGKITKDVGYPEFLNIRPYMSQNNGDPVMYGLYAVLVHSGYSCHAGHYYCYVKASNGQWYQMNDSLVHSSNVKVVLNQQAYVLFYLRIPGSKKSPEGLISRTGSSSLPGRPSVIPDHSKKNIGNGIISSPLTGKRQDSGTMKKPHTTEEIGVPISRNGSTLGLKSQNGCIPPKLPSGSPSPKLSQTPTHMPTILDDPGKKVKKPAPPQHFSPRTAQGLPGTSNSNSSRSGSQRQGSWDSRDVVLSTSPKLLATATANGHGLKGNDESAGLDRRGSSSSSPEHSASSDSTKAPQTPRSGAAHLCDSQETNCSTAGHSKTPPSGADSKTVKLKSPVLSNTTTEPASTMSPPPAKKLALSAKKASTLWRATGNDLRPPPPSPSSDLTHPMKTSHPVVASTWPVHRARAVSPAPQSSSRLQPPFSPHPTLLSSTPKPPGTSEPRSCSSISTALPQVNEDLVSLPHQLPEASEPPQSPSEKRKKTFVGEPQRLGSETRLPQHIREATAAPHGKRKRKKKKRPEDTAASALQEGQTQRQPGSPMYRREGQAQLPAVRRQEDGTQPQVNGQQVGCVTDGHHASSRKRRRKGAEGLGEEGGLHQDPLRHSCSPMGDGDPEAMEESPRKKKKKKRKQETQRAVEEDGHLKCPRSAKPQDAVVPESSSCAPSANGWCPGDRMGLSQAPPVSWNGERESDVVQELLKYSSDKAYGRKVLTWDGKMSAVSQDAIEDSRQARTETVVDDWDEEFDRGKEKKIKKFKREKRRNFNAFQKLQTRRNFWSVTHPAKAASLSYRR
Method in brief: as §1

USP38 = target: T2, USP38 (UniProt Q8NB14)
T2 sequence (whole entry): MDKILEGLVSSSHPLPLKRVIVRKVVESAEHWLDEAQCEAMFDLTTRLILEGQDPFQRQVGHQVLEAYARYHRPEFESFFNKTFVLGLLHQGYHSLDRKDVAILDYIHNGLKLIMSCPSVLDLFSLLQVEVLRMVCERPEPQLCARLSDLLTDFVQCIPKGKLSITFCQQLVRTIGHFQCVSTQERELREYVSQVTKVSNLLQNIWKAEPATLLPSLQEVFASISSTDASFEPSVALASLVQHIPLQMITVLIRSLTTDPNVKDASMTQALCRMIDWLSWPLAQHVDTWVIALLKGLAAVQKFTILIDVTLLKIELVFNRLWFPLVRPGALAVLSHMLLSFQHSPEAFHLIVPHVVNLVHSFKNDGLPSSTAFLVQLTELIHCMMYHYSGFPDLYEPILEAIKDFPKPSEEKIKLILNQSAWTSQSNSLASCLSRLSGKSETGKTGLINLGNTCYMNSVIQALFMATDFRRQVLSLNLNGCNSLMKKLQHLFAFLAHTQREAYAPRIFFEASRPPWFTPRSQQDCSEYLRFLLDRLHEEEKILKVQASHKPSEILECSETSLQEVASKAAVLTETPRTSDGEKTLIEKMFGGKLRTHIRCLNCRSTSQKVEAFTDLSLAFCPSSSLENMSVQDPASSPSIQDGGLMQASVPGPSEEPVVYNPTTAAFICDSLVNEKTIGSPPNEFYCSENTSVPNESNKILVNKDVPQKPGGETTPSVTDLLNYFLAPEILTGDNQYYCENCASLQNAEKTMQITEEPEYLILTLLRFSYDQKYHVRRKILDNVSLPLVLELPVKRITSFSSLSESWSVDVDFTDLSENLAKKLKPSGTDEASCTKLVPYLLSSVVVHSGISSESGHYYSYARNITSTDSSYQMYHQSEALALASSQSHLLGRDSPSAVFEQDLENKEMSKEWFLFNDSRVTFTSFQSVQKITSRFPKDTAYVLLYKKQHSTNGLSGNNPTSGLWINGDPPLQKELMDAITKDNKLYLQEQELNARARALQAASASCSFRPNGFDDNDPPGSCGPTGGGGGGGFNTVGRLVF
Method in brief: as §1

USP39 = target: T3, USP39 (UniProt Q53GS9)
T3 sequence (whole entry): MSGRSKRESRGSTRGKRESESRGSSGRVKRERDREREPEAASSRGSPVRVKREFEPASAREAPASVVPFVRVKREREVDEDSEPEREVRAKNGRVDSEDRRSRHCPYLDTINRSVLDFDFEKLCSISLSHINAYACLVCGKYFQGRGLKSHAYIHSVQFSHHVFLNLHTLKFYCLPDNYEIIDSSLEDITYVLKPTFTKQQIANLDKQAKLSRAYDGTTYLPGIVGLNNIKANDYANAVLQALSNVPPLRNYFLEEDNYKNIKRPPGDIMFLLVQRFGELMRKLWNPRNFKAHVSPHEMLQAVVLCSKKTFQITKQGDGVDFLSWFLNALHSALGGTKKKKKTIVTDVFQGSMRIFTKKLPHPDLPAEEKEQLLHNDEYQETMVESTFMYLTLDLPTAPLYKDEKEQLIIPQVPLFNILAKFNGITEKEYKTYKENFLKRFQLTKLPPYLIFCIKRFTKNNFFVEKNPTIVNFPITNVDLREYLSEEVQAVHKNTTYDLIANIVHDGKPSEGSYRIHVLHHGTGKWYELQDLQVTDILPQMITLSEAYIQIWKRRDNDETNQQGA
Method in brief: as §1

USP4 = target: T4, USP4 (UniProt Q13107)
T4 sequence (whole entry): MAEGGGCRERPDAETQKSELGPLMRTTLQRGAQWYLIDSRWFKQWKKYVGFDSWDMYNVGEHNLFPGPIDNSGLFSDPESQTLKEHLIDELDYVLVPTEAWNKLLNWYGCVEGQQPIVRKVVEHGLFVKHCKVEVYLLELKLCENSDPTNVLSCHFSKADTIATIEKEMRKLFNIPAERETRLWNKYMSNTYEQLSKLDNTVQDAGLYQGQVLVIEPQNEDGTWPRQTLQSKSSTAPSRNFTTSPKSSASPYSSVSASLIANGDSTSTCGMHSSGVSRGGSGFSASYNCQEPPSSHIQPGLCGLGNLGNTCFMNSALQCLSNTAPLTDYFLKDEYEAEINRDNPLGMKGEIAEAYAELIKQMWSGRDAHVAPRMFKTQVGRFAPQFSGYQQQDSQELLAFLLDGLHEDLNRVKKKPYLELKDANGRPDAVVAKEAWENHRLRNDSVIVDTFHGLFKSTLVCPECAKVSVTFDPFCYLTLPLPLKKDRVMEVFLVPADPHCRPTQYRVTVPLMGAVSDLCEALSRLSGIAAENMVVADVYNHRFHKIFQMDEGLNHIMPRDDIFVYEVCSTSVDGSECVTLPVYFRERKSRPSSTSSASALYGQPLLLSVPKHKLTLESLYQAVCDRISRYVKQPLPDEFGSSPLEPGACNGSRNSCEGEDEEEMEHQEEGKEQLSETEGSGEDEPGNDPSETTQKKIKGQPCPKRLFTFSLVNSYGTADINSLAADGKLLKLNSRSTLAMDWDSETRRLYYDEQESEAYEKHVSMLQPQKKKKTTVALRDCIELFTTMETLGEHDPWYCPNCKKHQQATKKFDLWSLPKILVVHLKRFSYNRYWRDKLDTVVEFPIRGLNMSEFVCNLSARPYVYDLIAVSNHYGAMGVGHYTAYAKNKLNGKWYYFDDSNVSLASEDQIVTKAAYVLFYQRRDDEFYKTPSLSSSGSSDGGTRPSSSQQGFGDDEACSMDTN
Method in brief: as §1

Measured: log2 ratio of Biotin-Ahx-Ub-VS probe labelling

USP34, sequence (Q70CQ2 whole entry, the tested form may be a part): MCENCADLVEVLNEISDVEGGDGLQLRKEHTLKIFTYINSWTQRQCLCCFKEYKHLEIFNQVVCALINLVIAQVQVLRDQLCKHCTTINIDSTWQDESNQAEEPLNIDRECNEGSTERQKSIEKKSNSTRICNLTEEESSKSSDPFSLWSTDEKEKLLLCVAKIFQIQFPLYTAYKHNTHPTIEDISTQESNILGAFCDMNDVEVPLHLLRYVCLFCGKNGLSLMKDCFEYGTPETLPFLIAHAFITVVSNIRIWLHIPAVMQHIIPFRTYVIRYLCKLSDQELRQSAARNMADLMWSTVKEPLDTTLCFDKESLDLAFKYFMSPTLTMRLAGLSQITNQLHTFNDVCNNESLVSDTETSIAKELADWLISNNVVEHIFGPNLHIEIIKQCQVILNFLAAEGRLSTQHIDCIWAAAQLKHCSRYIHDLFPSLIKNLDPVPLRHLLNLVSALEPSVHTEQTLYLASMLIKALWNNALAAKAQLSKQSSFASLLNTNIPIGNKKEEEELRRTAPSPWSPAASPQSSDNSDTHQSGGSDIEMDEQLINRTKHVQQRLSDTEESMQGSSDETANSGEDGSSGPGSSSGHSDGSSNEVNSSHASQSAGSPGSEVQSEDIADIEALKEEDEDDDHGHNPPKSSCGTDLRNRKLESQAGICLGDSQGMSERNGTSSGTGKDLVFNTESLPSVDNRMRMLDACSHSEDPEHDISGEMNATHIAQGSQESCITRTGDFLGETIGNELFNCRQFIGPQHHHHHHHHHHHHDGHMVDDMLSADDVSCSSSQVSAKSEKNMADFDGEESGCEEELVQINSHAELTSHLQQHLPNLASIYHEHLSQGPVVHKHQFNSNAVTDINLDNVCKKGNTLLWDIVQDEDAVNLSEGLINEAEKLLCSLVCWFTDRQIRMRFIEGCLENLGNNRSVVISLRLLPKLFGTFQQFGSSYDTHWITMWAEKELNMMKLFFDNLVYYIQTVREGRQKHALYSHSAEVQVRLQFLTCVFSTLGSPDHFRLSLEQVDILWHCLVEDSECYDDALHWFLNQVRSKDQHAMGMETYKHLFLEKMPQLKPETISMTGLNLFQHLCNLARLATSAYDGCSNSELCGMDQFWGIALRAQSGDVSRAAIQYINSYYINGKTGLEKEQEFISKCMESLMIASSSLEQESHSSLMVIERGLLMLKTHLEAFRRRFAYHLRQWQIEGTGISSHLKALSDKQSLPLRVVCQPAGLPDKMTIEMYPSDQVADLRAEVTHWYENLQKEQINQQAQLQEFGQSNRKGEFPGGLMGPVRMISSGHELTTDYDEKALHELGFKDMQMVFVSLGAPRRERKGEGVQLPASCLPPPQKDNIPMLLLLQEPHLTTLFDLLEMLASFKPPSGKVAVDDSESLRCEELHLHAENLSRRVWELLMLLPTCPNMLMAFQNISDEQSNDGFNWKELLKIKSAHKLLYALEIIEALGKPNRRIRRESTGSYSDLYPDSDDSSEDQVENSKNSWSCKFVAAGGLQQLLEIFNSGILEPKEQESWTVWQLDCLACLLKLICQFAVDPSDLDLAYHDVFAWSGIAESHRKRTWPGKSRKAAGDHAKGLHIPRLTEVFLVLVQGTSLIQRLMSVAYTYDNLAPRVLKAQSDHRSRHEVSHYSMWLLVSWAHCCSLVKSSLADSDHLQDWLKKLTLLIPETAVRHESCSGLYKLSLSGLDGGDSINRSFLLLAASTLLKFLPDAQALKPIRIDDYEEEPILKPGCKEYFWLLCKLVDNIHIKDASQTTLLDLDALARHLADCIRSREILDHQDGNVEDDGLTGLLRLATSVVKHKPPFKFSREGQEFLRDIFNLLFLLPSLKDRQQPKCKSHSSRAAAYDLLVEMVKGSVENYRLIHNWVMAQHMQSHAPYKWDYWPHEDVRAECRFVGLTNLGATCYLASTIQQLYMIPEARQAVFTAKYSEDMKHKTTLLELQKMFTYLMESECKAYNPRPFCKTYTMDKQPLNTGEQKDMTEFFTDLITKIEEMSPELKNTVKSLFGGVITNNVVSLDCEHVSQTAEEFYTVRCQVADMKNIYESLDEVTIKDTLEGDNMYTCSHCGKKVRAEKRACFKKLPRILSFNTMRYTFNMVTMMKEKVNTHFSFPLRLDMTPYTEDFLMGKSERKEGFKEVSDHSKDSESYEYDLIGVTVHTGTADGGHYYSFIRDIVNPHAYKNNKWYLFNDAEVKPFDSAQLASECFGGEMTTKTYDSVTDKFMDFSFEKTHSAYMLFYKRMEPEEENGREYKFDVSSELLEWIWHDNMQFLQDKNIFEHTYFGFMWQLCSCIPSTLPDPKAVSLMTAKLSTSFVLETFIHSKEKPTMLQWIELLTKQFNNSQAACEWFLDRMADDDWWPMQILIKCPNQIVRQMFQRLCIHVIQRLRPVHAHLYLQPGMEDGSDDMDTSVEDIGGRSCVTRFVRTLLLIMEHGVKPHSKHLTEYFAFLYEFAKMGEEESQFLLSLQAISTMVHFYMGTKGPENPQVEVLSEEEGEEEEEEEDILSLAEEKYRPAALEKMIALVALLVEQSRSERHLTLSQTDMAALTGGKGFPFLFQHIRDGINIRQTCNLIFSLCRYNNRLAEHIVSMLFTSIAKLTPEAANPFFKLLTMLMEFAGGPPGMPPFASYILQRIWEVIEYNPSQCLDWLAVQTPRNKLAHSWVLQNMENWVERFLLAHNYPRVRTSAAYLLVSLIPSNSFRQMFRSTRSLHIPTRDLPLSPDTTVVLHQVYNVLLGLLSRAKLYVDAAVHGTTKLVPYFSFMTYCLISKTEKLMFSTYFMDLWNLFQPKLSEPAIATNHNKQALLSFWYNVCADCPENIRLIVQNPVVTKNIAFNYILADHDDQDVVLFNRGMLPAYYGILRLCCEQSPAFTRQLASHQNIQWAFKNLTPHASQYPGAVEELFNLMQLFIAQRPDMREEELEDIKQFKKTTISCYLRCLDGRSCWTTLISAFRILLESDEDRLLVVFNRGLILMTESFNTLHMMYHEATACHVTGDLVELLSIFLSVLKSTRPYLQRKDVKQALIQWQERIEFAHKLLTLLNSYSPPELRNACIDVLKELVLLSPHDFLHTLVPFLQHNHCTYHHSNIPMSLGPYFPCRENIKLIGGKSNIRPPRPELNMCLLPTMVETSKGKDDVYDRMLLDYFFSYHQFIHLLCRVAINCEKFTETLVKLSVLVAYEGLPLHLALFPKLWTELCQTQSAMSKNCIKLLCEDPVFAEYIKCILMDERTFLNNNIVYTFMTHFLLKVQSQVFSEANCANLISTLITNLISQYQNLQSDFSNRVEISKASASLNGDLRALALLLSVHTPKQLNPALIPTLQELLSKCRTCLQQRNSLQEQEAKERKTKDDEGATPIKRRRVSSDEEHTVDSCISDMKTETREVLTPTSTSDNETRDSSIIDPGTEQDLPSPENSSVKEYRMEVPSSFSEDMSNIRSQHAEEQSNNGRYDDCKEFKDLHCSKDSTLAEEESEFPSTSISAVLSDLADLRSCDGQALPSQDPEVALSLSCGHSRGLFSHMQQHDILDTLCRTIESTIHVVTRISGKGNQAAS

Cl.Cn1nc2c(c1CNC(=O)CCl)CCCC2
inactive: USP34 -0.177 | USP36 -0.0094 | USP38 0.0557 | USP39 0.242 | USP4 0.0436
